An excerpt weighted towards active compounds, which were near 0.49% of everything screened.
LDHA block – blocks human lactate dehydrogenase A | P00338 | purified LDHA, NADH/diaphorase-resazurin fluorescence; stronger effect = lower value | activity change, % (values are at about 110 or 230 µM) | 480,000 compounds, 0.15% hits | AID 1347041; in the data active means activity change below about -30%; inconclusive means mostly about -25% to -30%;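 further: plate controls were DMSO wells for no effect and wells without enzyme for full effect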
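Enzyme activity of human lactate dehydrogenase 5 (2 nM; 0.06 mM NADH, 0.2 mM pyruvate, 5 min, RT) is measured via a resazurin/diaphorase fluorescence readout of residual NADH.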
PGK inhibitor – inhibitors of T. brucei phosphoglycerate kinase; P07378; PGK/GAPDH coupled, Kinase-Glo luminescence, 60 min; Potency, µM (top dose mostly 57.5 µM), inactives show at the highest dose activity change, negative = inhibition, actives largely listed as inhibitors; 380,000 compounds, 0.043% hits; AID 602233; further: potency means the concentration at half of the fitted maximal effect; on the % scale 0 is the no-effect control and ±100 the full control effect; nearly all actives have a fitted effect of over 60% in size
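Luminescent ATP detection (Kinase-Glo Plus) follows a 60-minute room-temperature incubation, with wells lacking PGK as controls. Buffer: 100 mM TEA (pH 7.6), 5 mM MgCl2, 0.01% Tween-20. Coupling enzyme GAPDH (100 nM final) supplies unstable 1,3-BPG in-well.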
mIDH1 inhibitor – inhibitors of human mutant IDH1 R132H. O75874. IDH1-R132H enzyme, NADPH consumption, diaphorase/resazurin fluorescence. Potency, µM (top dose mostly 76.6 µM), inactives show top-dose activity change, negative = inhibition, most hits filed as inhibitors. 390,000 compounds, 0.093% hits; further: potency means the concentration at half of the fitted maximal effect; on the % scale 0 is the no-effect control and ±100 the full control effect; nearly all actives have a fitted effect of over 65% in size
Target sequence (O75874 whole entry R132H, stated change not applied): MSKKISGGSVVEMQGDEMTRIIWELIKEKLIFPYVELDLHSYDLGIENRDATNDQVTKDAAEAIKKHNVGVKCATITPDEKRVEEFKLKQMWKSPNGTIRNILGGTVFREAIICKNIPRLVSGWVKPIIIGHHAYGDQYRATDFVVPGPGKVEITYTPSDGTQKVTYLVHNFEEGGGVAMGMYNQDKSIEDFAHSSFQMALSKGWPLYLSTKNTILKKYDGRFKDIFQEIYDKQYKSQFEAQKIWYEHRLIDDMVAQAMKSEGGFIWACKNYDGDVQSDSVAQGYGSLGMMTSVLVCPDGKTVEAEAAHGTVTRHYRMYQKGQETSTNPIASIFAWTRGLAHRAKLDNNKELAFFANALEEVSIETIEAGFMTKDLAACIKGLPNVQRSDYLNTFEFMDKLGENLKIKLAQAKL
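IDH1-R132H (0.5 ug/mL dispensed) in pH 7.5 Tris buffer was preincubated 30 min with compound, then given a substrate mix of 0.016 mM NADPH and 2 mM alpha-KG for 80 min at room temperature; remaining NADPH was read by diaphorase/resazurin fluorescence.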
Pin1 inhibitor – inhibitors of human Pin1; Q13526; Pin1 FP peptide displacement, HiFluor488, 10 min; Potency, µM (top dose mostly 115 µM), for the others: top-dose activity, negative = inhibition, hits mostly inhibitors; 390,000 compounds, 0.009% hits; AID 504891; active means well fitted inhibition curve with a large enough effect in the polarisation, with a control signal flat, not every such curve was filed as active; inconclusive means small, poorly fitted or top-dose-only effect, or effect the other way, or a change in a side signal; inactive means no such curve, though single readings can be large or run the other way; the % refers to the polarisation; further: potency means the concentration at half of the fitted maximal effect; on the % scale 0 is the no-effect control and ±100 the full control effect
Vif-APOBEC3F blk – Vif-A3F binding inhibition; HeLa A3F-eYFP + Vif (tagged APOBEC3F with the HIV-1 protein that degrades it), YFP fluorescence increase; Potency, µM (top dose mostly 46.1 µM), for inactives: at the top dose activity, negative = active; 390,000 compounds, 0.2% hits; further: potency means the concentration at half of the fitted maximal effect; % of control where 0% means no effect; nearly all actives have a fitted effect of over 65% in size
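HeLa cells stably expressing Vif plus C-terminally eYFP-tagged A3F were seeded, incubated overnight at 37 deg C, dosed with compound, incubated overnight again at 37 deg C. Yellow fluorescence (Ex 488/Em 500-530) reported blocked Vif-mediated A3F-eYFP degradation.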
Vif-APOBEC3G blk – blocks the Vif interaction with human APOBEC3G. Q9HC16. HeLa A3G-eYFP + Vif (tagged APOBEC3G with the HIV-1 protein that degrades it), YFP fluorescence, overnight. Potency, µM (doses to about 46.1 µM), inactives show top-dose activity, negative = active, hits mostly inhibitors. 410,000 compounds, 0.076% hits; further: potency means the concentration at half of the fitted maximal effect; on the % scale 0 is the no-effect control and ±100 the full control effect; nearly all actives have a fitted effect of over 60% in size
Target sequence (Q9HC16 whole entry, looked up): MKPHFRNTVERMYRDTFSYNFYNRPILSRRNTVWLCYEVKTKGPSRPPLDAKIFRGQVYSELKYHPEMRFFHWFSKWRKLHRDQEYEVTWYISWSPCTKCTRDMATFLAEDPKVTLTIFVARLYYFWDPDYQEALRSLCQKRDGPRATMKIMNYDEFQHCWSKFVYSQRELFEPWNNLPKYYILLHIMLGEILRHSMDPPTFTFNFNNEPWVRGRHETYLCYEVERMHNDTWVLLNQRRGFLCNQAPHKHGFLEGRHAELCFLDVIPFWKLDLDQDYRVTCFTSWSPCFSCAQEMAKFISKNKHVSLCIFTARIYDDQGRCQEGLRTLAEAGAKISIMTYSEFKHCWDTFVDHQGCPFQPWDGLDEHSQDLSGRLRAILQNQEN
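Read-out is eYFP fluorescence (Ex 488/Em 500-530) from Vif-expressing HeLa A3G-eYFP cells; more signal means A3G escaped Vif-mediated degradation. Cells plated overnight, compound pinned in, incubated overnight at 37 deg C.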
Active calls of the source: *. Unless noted, the call rests on the fitted dose curve; in most records, active means well fitted curve in the direction sought with a large enough effect; inconclusive means small, poorly fitted or top-dose-only effect, or another doubt; inactive means no such curve, though single readings can be large; an effect the other way counts as inactive or inconclusive.

`Nc1c(Br)cc2oc(-c3cccc4ccccc34)nc2c1Br` gave LDHA block 10.1.
`CCCCC(=O)Nc1ccc(C(=O)NNC(=O)c2ccc(C)c(Br)c2)cc1` gave LDHA block -46.7*, PGK inhibitor -12.9%, mIDH1 inhibitor 21.9%, Pin1 inhibitor 26.9%, Vif-APOBEC3F blk -13.3% and Vif-APOBEC3G blk -3.8%.
For O=C(c1nc(-c2cccnc2)no1)N1CCN(c2ccc(F)cc2)CC1 the results were LDHA block -32.9*.
Cc1ccc(N(C(=O)CCC(=O)Nc2cc(C)on2)C(C(=O)NC2CCCC2)c2cccs2)cc1 (configuration not stated) was read as LDHA block -5.1, PGK inhibitor 8.5%, mIDH1 inhibitor -16.9%, Pin1 inhibitor -13.2%, Vif-APOBEC3F blk -8.1% and Vif-APOBEC3G blk -0.2%.
Screening COc1cc(/C=C2\SC(=S)N(NC(=O)c3ccccc3O)C2=O)ccc1O returned LDHA block 3.8, PGK inhibitor -1.6%, mIDH1 inhibitor inconclusive, Pin1 inhibitor inconclusive, Vif-APOBEC3F blk 11.2µM* and Vif-APOBEC3G blk -10.2%.
Screening Oc1sc(C=Nc2ccc(F)cc2)c2ccccc12 returned LDHA block -5.8, PGK inhibitor inactive, mIDH1 inhibitor 0.8%, Pin1 inhibitor inconclusive, Vif-APOBEC3F blk 2.82µM* and Vif-APOBEC3G blk inconclusive.
Screening CNC(=O)c1ccc(/C=C/C(=O)c2ccccc2C)cc1 returned LDHA block -6.9.
Screening CCN(CC)C(=O)Cn1c(=O)n(-c2ccc(Cl)cc2)c(=O)c2c3c(sc21)CCC3 returned LDHA block -3.2, PGK inhibitor -0.3%, mIDH1 inhibitor -3.2%, Pin1 inhibitor -7.0%, Vif-APOBEC3F blk 0.3% and Vif-APOBEC3G blk -1.5%.
For CCn1cc(/C=C/c2cc[n+](C)cc2)c2ccccc21 the results were LDHA block 3.7, mIDH1 inhibitor 1.2%, Pin1 inhibitor inconclusive, Vif-APOBEC3F blk -521.3% and Vif-APOBEC3G blk 2.51µM*.
CCN(C(=O)c1ccco1)c1nc(-c2ccccc2)cs1 was read as LDHA block -33.8*.
Cc1nn(C(=O)C2CCCN2S(=O)(=O)c2ccc(F)cc2)c(C)c1Sc1ccccc1 (configuration not stated) was read as LDHA block -34.4*.
Cc1ccc(S(=O)(=O)Nc2nc3ccccc3nc2Nc2cccc(S(=O)(=O)N3CCCC3)c2)cc1 was read as LDHA block -3.2, PGK inhibitor -1.9%, mIDH1 inhibitor -1.8%, Pin1 inhibitor inconclusive, Vif-APOBEC3F blk 7.08µM* and Vif-APOBEC3G blk -268.5%.
For O=C(C[n+]1c2ccccc2cc2ccccc21)c1ccc(F)cc1 the results were LDHA block -44.9* and Vif-APOBEC3G blk 5.3%.
Screening CCOC(=O)Cn1c(=O)c(-c2cc(Br)ccc2N)nc2ccccc21 returned LDHA block -1.7, PGK inhibitor inactive, mIDH1 inhibitor 0.0%, Pin1 inhibitor inconclusive, Vif-APOBEC3F blk 11.2µM* and Vif-APOBEC3G blk -23.1%.
For Cc1cccc(NC(=O)Cc2nn(C)c(=O)c3ccccc23)c1C the results were LDHA block 2.5.
`Cc1ccc2c(=O)cc(C(=O)N3CCOC34CCN(C)CC4)oc2c1` gave LDHA block -0.8.
For CCOC(=O)c1c(Nc2ccc(Cl)cc2)sc(/C=C2\C=Nc3ccccc32)c1O the results were LDHA block -1.3, PGK inhibitor -4.5%, mIDH1 inhibitor 1.5%, Pin1 inhibitor inconclusive, Vif-APOBEC3F blk 7.08µM* and Vif-APOBEC3G blk -17.8%.
CCc1ccc(C2C(C#N)=C(N)C(C#N)(C#N)C3=CCC(C(C)(C)C)CC32)cc1 (configuration not stated) was read as LDHA block 15.2, PGK inhibitor -0.4%, mIDH1 inhibitor 36.9µM*, Pin1 inhibitor inconclusive, Vif-APOBEC3F blk -27.9% and Vif-APOBEC3G blk inconclusive.
For CC(C)c1ccc(-c2csc(Nc3ccc(S(N)(=O)=O)cc3)n2)cc1 the results were LDHA block -1.9.
`CCCCC(=O)NCc1ccc(-c2nc3ccccc3s2)cc1` gave LDHA block -30.5*.
CC(C)n1cc(/C=C/c2cc[n+](C)cc2)c2ccccc21 was read as LDHA block -3.2, PGK inhibitor -8.7%, mIDH1 inhibitor 3.5%, Pin1 inhibitor inconclusive, Vif-APOBEC3F blk -497.9% and Vif-APOBEC3G blk 3.98µM*.
CSCC[C@H](NC(=O)[C@H](Cc1ccccc1)n1c(=O)[nH]c2ccccc2c1=O)C(=O)N1CCC[C@@H]1C(=O)O was read as LDHA block -0.1, PGK inhibitor 0.6%, mIDH1 inhibitor 26.2%, Pin1 inhibitor inconclusive, Vif-APOBEC3F blk -1.5% and Vif-APOBEC3G blk 10µM*.
Screening Cc1ccc(N2CCN(C(=O)c3ccc(Nc4nc5ccccc5n5nnnc45)cc3)CC2)c(C)c1 returned LDHA block 2.4, PGK inhibitor -0.8%, mIDH1 inhibitor 8.3%, Pin1 inhibitor -1.2%, Vif-APOBEC3F blk 2.7% and Vif-APOBEC3G blk 0.4%.
`COc1ccc(C(=O)c2sc3nc(-c4ccccc4)ccc3c2N)cc1OC` gave LDHA block -11.5, PGK inhibitor 13.4%, mIDH1 inhibitor -2.2%, Pin1 inhibitor 113.8%, Vif-APOBEC3F blk -15.5% and Vif-APOBEC3G blk inconclusive.
For COC1=C(OC)C(=O)C(Sc2ccc3ccccc3c2)=CC1=O the results were LDHA block 42.6, PGK inhibitor -9.5%, mIDH1 inhibitor 13.9%, Pin1 inhibitor -8.2%, Vif-APOBEC3F blk 25.1µM* and Vif-APOBEC3G blk inconclusive.
`O=C(Nc1ccc(C2=NCCN2)cc1)c1ccc(C(=O)Nc2ccc(C3=NCCN3)cc2)c([N+](=O)[O-])c1` gave LDHA block -35.6*, PGK inhibitor 1.9%, mIDH1 inhibitor -13.4%, Pin1 inhibitor inconclusive, Vif-APOBEC3F blk -21.7% and Vif-APOBEC3G blk 3.8%.
For Cc1csc(NC(=O)COCC(=O)O)c1-c1nc2ccccc2s1 the results were LDHA block -16.3, PGK inhibitor -5.6%, mIDH1 inhibitor 15.2%, Pin1 inhibitor inconclusive, Vif-APOBEC3F blk -14.0% and Vif-APOBEC3G blk -18.0%.
Cc1ccc(NC(=O)N2CCN(S(=O)(=O)c3cc4c(cc3Cl)NC(=O)C(C)O4)CC2)cc1C (configuration not stated) was read as LDHA block -6.4.
`COc1cc(/C=N/O)cc(Br)c1O` gave LDHA block 11.3.

High-throughput results: PubChem BioAssay, National Center for Advancing Translational Sciences (NCATS)
